Assay outcomes as filed in PubChem.
Most compounds without a hit are left out; they make up all but 11% or so of the library.
WT yeast gro inh = growth inhibition of WT yeast, mitochondrial fusion screen. mitochondrial fusion phenotypic screen, WT strain. inhibition, % at 10 µM. AID 1362. actives 2.1% (n = 190,000); in the data active means inhibition above about 58%; tested in S. cerevisiae
INS promoter inh = TRM-6 insulin promoter activity inhibition; actives 0.9% (n = 130,000); TRM-6 cells (human fetal islet line), insulin promoter-eGFP reporter, imaging; reporter expression induced with tamoxifen; inhibition, % at 2 µM;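 active means inhibition above the mean plus 3 SD, with well images judged a real hit on visual review, cut at about 60% in these data, passing the limit was not always enough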
Autophagy HCS = modulators of autophagy. actives 0.98% (n = 190,000). MEF GFP-LC3 puncta imaging; test concentration mostly 10 µM. calls only at 10 µM (by protocol);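 active means percentage of spot-positive cells more than 3 SD above its plate mean, without a fluorescence outlier flag or 80% toxicity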;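 further: spot-positive cell cutoff set from DMSO-treated cells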
Ins promoter up = MIN6 insulin promoter up-regulation; z-score at 5 µM; actives 0.3% (n = 190,000); MIN6 insulin promoter-GFP reporter, high-content imaging; active compounds read high;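 active means z-score above 3 at 5 µM with at least 500 cells counted in the well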
Lmaj promast = Leishmania major promastigote growth inhibition. Leishmania major promastigotes, resazurin fluorescence viability. inhibition, % at 10 µM. actives 9% (n = 200,000); in the data active means inhibition above about 50%;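 further: promastigotes grown with compound for 44 hours at 28 °C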
* = called active by the depositor; i = inactive; · = no result given; + = active, no number.

SMILES	WT yeast gro inh	INS promoter inh	Autophagy HCS	Ins promoter up	Lmaj promast
O=C(N/C(=C\c1ccc(-c2ccccc2)o1)C(=O)N1CCOCC1)c1ccccc1	-1	-79	i	-0.57	15
O=C(NCCN1CCOCC1)c1ccncc1	-7	·	i	0.01	-8
COc1ccccc1C1CCN(Cc2c(C)[nH]c3ccccc23)CC1	·	·	·	-0.73	·
Cc1cc(-c2nc(C)c(-c3nnc(SCC(=O)Nc4ccc(Cl)cc4)n3C)s2)no1	·	·	·	0.14	·
CCN(CC)S(=O)(=O)c1ccc(N2CCOCC2)c(NS(=O)(=O)c2ccc(C(C)C)cc2)c1	9	4	i	-0.05	42
CC(Oc1ccccc1)C(=O)Nc1nnc(C2CCCCC2)s1 (centres undefined)	13	·	i	-0.17	-5
Cc1ccc(Nc2nnc(SCc3cc(=O)n4cc(C)ccc4n3)s2)cc1	3	28	i	0.28	68*
CC(COc1ccccc1)N1CCC(CO)(Cc2ccccc2)CC1 (centres undefined)	5	·	i	-0.38	60*
Cc1nn(C(=O)C2CC2)c(C)c1Sc1ccc(Cl)cc1	79*	·	i	0.31	-6
CC(C)(C)S(=O)(=O)c1cnc(-c2ccc(Cl)cc2)nc1N	·	·	·	-1.6	·
COc1ccc(/C=N/NC(=O)c2cc(C(C)(C)C)[nH]n2)cc1COc1ccc(F)cc1F	0	·	i	0.35	19
COc1ccc(CCC(=O)N/N=C\c2cccs2)cc1	6	·	i	0.35	3
Cc1cc(OCC(=O)N(C)c2ccccc2)cc2c1C(=O)CC(C)(C)O2	·	·	·	-0.85	·
CC(O)CNc1nc2sc3c(c2c(=O)n1CCc1ccccc1)CCCCC3 (centres undefined)	75*	16	i	-1.4	22
CCc1cccc2c(C(=O)CSc3nncn3-c3ccc(OC)cc3)c[nH]c12	-10	-6	i	0.75	53*
CCCn1c(NC(=O)C2CCN(S(=O)(=O)c3cccs3)CC2)nc2ccccc21	36	36	i	-2.9	97*
CCOC(=O)c1c(C)c(-c2ccccc2)n(CC(=O)NCCCN(CC)CC)c1C	0	25	i	0.96	51*
COC(=O)C1CCN(C(=O)COC(=O)[C@@H]2CC(O)CN2S(=O)(=O)c2ccc3c(c2)OCCO3)CC1 (some centres undefined)	2	10	i	-0.01	51*
COc1ccccc1/C(C)=N/NC(=S)NCc1ccccc1	65*	8	i	-0.59	3
CC1CN(C(=O)N(C)C)CCN1C(=O)N(C)C (centres undefined)	66*	-77	i	-0.31	-4
Cc1cc(C)nc(N/N=C/c2ccccc2OCc2ccc([N+](=O)[O-])cc2)n1	15	0	i	-0.06	7
COc1ccccc1CNc1cc(CSc2ccc(Cl)cc2)nc(C)n1	46	4	i	-0.42	57*
COc1ccccc1NC(=O)N(Cc1ccco1)Cc1cc2cc(C)cc(C)c2[nH]c1=O	28	-6	i	-1.7	63*
Nc1cc2c(cc1C(=O)c1cccc(Br)c1)OCCO2	21	·	i	-0.28	-1
Nc1nc(CN2CCCCCC2)nc(Nc2ccccc2)n1	-11	89*	i	-0.62	0
SMILES	WT yeast gro inh	INS promoter inh	Autophagy HCS	Ins promoter up	Lmaj promast
COc1ccccc1-n1cc([C@@H]2C[C@H]3CN(c4ccccc4)C(=O)[C@]34CCCN24)cn1	5	·	i	0.24	2
CC(C)c1ccc(NC(=O)N2CCCC2C(=O)Nc2ccc(-n3cnnn3)cc2)cc1 (centres undefined)	0	·	i	-1.3	66*
O=C(CSc1nc2ccccc2c(=O)n1-c1ccccc1F)Nc1ccc2c(c1)CCC2	-10	38	i	-0.54	98*
Cn1c(=O)oc2cc(S(=O)(=O)Nc3ccc4c(c3)OCCO4)ccc21	-3	-314	i	1.6	63*
COc1cccc(NC(=O)c2ccc(CN3CCN(c4ccccc4)CC3)cc2)c1	-7	-30	i	·	-4
Cc1ccc(OC(=O)C2c3ccccc3Oc3ccccc32)cc1C	25	31	i	-0.01	20
Cn1cnnc1-c1cccc(NC(=O)c2cc(F)c(F)cc2Cl)c1	-50	5	i	·	6
Clc1ccc(-c2nc(NCCCN3CCOCC3)c3ccccc3n2)cc1	·	·	·	-0.38	·
C(=N\Nc1nc(N2CCOCC2)nc(N2CCOCC2)n1)/c1ccco1	19	-17	i	0.22	-5
Cc1ccc(Sc2c(C)nn(C(=O)C3CC3)c2C)cc1	85*	-22	i	-0.33	-2
Cc1ccc(NC(=O)NCC2CCN(Cc3cccc(Cl)c3)CC2)c(Cl)c1	52	·	i	0.19	84*
O=C(NCCc1ccc(Cl)cc1)C1CCN(S(=O)(=O)N2CCC3(CC2)OCCO3)CC1	-3	-23	i	-0.05	-2
COc1cc(CNC2CCCCCC2)cc(OC)c1OC	9	-37	i	-0.36	0
C=CC(=O)N1c2ccccc2Sc2ccc(NC(=O)OCC)cc21	-22	40	i	·	12
